# Experimental data as given in PubChem BioAssay (NCATS).
# Records with an inconclusive call do not appear. A call without a number means that no potency is given here. Calls of active or inactive are those of the source. Calls follow the shape of the dose curve; as a rule, active = well fitted inhibition curve with a large enough effect; inconclusive = small, poorly fitted or top-dose-only effect; inactive = flat fitted curve, though single readings scatter.
# Biological target: Calcium and integrin-binding protein 1 (Homo sapiens) (UniProt Q99828)
# Sequence (Q99828 whole entry, looked up): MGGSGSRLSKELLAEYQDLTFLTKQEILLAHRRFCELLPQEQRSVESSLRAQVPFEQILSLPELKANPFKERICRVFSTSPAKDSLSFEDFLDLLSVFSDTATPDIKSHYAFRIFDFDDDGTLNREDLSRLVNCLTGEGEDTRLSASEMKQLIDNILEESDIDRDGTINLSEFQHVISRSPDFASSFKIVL
# Assay: Primary qHTS for Identification of Calcium Integrin Binding Protein 1 (CIB1) Competitor (AID 1508620); also: top concentration of the series differs between compounds
# Conditions: CIB1-GST / FITC-alphaIIb peptide fluorescence polarization; series mostly up to 114 µM
# Outline: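 Fluorescence polarization competition: GST-tagged CIB1 (1 uM final) preincubated with compound 15 min at room temperature, then FITC-labelled alphaIIb peptide (100 nM final) added. After 15 min at room temperature, polarization read at Ex 480/Em 540.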
row,SMILES,Potency
1,CCOc1ccc(CCNC(=O)CN(C)C)cc1OCC,inactive
2,COc1ccc(OCc2nnc3n2N=C(c2ccccc2)CS3)cc1,inactive
3,CN(C)c1ccc(-c2cc(O)c3ncccc3c2)cc1,inactive
4,Cc1cc(NCc2ccc(-c3cccnc3)cc2)nc(-c2ccccc2C(C)C)n1,inactive
5,COc1cccc(C2c3c(ncn(-c4ccccn4)c3=N)Oc3ccc4ccccc4c32)c1 (stereo not given),inactive
6,Cc1ccc(OCCn2c(CCNC(=O)c3ccncc3)nc3ccccc32)cc1,inactive
7,NC(=O)C1CCN(c2nc(-c3ccc([N+](=O)[O-])cc3)cs2)CC1,inactive
8,O=C1Nc2ccccc2/C1=C\c1ccc(O)c(F)c1,inactive
9,O=[S+]([O-])(c1ccc2nsnc2c1)N1CCN([S+](=O)([O-])c2c(F)cccc2F)CC1,inactive
10,Cc1ccc(NC(=O)CN2C(=O)N/C(=C\c3cccn3-c3ccc(C(=O)O)cc3)C2=O)cc1,inactive
11,Cc1noc(C)c1-c1ccc2ncnc(NCc3ccc(F)c(F)c3)c2c1,inactive
12,Cc1ccc(NS(=O)(=O)c2cccc(F)c2)cc1C,inactive
13,COc1ccc(-c2no[n+]([O-])c2C#N)cc1,inactive
14,Cc1cc(C)nc(NC(=S)N2CCN(c3ccccc3C#N)CC2)c1,inactive
15,O=[N+]([O-])c1ccccc1S(=O)(=O)N1CCN(S(=O)(=O)c2ccc3c(c2)OCCO3)CC1,inactive
16,CNc1oc(-c2cccc(-c3ccccc3)c2)nc1C#N,inactive
17,Cc1cc(NC(=O)Nc2cccc(-c3ccncc3)n2)ccc1Cl,inactive
18,Fc1ccccc1-c1nc(-c2ccccc2)no1,inactive
19,Cn1cc(P(=O)(c2ccccc2)c2ccccc2)c2ccccc21,inactive
20,FC(F)(F)c1ccccc1-c1nc2c(c(NCc3ccc(-c4cccnc4)cc3)n1)CCC2,inactive

row,SMILES,Potency
1,O=C(Nc1ccc2c(c1)OCCO2)Nc1nnc(-c2ccncc2)s1,inactive
2,CN(C)c1ccc(/C=C/C(=O)Nc2cccc([S+](=O)([O-])Nc3ccccc3F)c2)cc1,inactive
3,O=C(CSc1ncnc2sc3c(c12)CCCCC3)NCc1ccco1,inactive
4,O=[S+]([O-])(c1ccc2c(c1)OCCO2)N1CCN([S+](=O)([O-])c2c(F)cc(Br)cc2F)CC1,inactive
5,Cc1cc(C)nc(NC(=S)N2CCN(c3ccc4c(c3)OCO4)CC2)c1,inactive
6,FC(F)(F)c1ccccc1-c1nc(NCc2ccc(Br)cc2)c2ccccc2n1,inactive
7,Cc1c([S+](=O)([O-])N2CCN([S+](=O)([O-])c3c(F)cccc3F)CC2)sc2ccc(Cl)cc12,inactive
8,COc1ccc(NC(=O)C(OC(=O)CNC(=O)c2ccccc2)c2ccccc2)cc1Cl (stereo not given),inactive
9,COc1cccc(CC(=O)Nc2nc(-c3ccc4c(c3)CCN4C(=O)c3ccccc3C)c(C)s2)c1,inactive
10,COc1cccc(-c2nnc3n2N=C(c2ccccc2OC)CS3)c1,inactive
11,CN(CC1CCCO1)c1ncnc2ccc(-c3ccc4c(c3)OCO4)cc12 (stereo not given),inactive
12,Cc1cc(C)nc(NC(=S)N2CCN(S(=O)(=O)c3cccc(C(F)(F)F)c3)CC2)c1,inactive
13,COc1ccc(CN(Cc2ccccc2)S(=O)(=O)c2ccccc2)cc1COc1ccc(NC(C)=O)cc1,inactive
14,O=S(=O)(NCc1ccccc1F)c1ccc(O)c2ncccc12,inactive
15,Cc1ccc(NS(=O)(=O)c2ccc3c(c2)CC(=O)N3C)cc1C,inactive
16,O=C(O)c1ccc(O)c2ncc(NCC3CCCN(CCc4ccccc4)C3)cc12 (stereo not given),inactive
17,COc1cc(NC(=O)c2cnn3c(C)cc(C)nc23)cc(OC)c1OC,inactive
18,O=C(Nc1ccc(-c2ccccc2)cc1)Nc1nnc(-c2ccncc2)s1,inactive
19,Cc1cccc(-n2cnc3cc(C(=O)N4CCC(C#N)CC4)ccc32)c1,inactive
20,Cc1ccsc1CNc1ncnc2ccc(-c3ccc4c(c3)OCO4)cc12,inactive
